# Screening results: PubChem, National Center for Advancing Translational Sciences (NCATS)
# Mito fusion act = qHTS Assay for Small Molecule Inhibitors of Mitochondrial Division or Activators of Mitochondrial Fusion; Potency, µM (top dose mostly 46.1 µM), actives largely listed as activators; 320,000 compounds, 0.23% hits; AID 485298, 2010; S. cerevisiae fusion-defective mutant growth rescue, CellTiterGlo 48 h; note: nearly all actives have a fitted effect of over 45% in size
#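 Compounds are tested for their ability to restore growth of mitochondrial fusion-defective yeast strains at non-permissive 37C in YPEG medium over 48 hours. Viability is quantified by luciferase luminescence.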
# Glioma ERSR ind = qHTS for Inducers of the Endoplasmic Reticulum Stress Response (ERSR) in Human Glioma: qHTS; U87-MG GRP78 promoter luciferase reporter, 16 h; Potency, µM, hits mostly activators; 420,000 compounds, 0.02% hits; note: series mostly up to about 76 µM; nearly all actives have a fitted effect of over 35% in size
#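 ERSR induction read as luciferase luminescence (Bright-Glo, 10 min at room temperature) in stably transfected human U87-MG glioma cells exposed to compounds for 16 h, using GRP78 as sensor.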
# TCR act = Activators of T cell receptors: qHTS campaign. primary human leukocytes, anti-CD3, IL-2 HTRF, 48 h. Potency, µM (highest dose often 9.22 µM), hits mostly activators. 330,000 tested, under 10 active
#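 Primary human leukocytes incubated 48 hr with anti-CD3 beads plus compound, without co-stimulation. Secreted IL-2 measured by HTRF (europium cryptate/d2 anti-IL-2 pair, 320 nm excitation, 665 nm emission).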
# MBNL1-CUG inh = qHTS Assay for Inhibitors of MBNL1-poly(CUG) RNA binding; 280,000 compounds, 0.036% hits; TR-FRET MBNL1-His/biotin-(CUG)12 binding, 665/545 ratio; Potency, µM (highest dose often 57.5 µM), actives largely listed as inhibitors; Muscleblind-like protein 1 (Homo sapiens), Q9NR56; active = well fitted inhibition curve with a large enough effect in the signal ratio, with a control signal flat, not every such curve was filed as active; inconclusive = small, poorly fitted or top-dose-only effect, or effect the other way, or a change in a side signal; inactive = no such curve, though single readings can be large or run the other way; the % refers to the signal ratio
# Target sequence (Q9NR56 whole entry, looked up): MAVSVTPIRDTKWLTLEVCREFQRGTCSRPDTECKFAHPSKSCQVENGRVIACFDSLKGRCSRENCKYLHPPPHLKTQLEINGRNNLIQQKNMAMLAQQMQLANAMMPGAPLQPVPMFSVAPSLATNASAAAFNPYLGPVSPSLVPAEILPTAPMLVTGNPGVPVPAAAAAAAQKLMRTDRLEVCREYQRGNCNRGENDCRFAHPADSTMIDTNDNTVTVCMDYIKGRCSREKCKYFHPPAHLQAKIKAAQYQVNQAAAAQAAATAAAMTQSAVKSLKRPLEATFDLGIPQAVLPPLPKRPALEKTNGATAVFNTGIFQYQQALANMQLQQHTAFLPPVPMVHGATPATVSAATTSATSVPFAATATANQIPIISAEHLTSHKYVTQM
#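 Compound titration spanned 92 nM–58 uM against the MBNL1-His/biotin-(CUG)12 complex. After 60 min at room temperature with 5 nM streptavidin-XL665 and 0.055 ng/ul terbium anti-His, ratiometric 665/545 nm emission (Ex 340 nm) normalized to controls.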
# A-T KAP1 phos = qHTS Assay for Identifying a Potential Treatment of Ataxia-Telangiectasia; Potency, µM (highest dose often 57.5 µM), hits mostly activators; 320,000 compounds, 0.19% hits; F2112 A-T fibroblasts, KAP-1 phosphorylation AlphaLISA; neocarzinostatin DNA damage 30 min before lysis; note: nearly all actives have a fitted effect of over 45% in size
#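 ATM-like activity read as KAP-1 phosphorylation via AlphaLISA donor/acceptor antibody pairs after lysis and 6 hr at 25C. Cells were ATM-null patient fibroblasts (F2112, hTERT), dosed 60 min, then exposed to the DSB inducer NCS for 30 min.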
# ClpP mod = qHTS Assay for Activators of ClpP. purified B. subtilis ClpP, FRET peptide cleavage, 20 min. Potency, µM (highest dose often 57.5 µM). 340,000 compounds, 1.9% hits; active = well fitted falling curve with a large enough effect; inconclusive = small, poorly fitted or top-dose-only effect; inactive = no such curve, though single readings can be large or run the other way; note: the source files actives as falling curves though it sought activators and does not explain the sign; nearly all actives have a fitted effect of over 65% in size
# Target sequence (P80244 whole entry, looked up): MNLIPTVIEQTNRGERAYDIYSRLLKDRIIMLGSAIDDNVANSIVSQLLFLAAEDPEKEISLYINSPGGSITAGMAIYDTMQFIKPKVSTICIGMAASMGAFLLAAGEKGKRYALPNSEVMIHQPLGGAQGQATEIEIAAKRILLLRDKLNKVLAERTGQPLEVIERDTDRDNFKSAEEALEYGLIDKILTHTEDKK
#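 ClpP 10 microg/mL final, pH 8 Tris/KCl buffer with BSA, glycerol, Tween-20; compound pinned in; FRET-FV substrate; RT 20 min; Ex320/Em430; ΔFRET vs ADEP 5.8 microM, DMSO, no enzyme.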
# ClpP validation = qHTS Assay for Activators of ClpP: Hit Validation of Inhibitors. shares compounds with ClpP mod. purified B. subtilis ClpP, FRET-FV substrate cleavage, 20 min. Potency, µM (series often up to 57.5 µM), hits mostly inhibitors. 470 compounds, 40% hits; note: nearly all actives have a fitted effect of over 70% in size
# Numbers stand for hits; n = inactive; u = inconclusive; x = no result shown; ! = not active in a repeat; [ ] = remark or other dose. Shown are actives, neighbours in structure and some others; about 1.8% of the full set was active somewhere. Unless noted, calls come from the whole dose curve; as a rule, active = well fitted curve in the direction sought with a large enough effect; inconclusive = small, poorly fitted or top-dose-only effect, or another doubt; inactive = no such curve, though single readings can be large; an effect the other way counts as inactive or inconclusive.
SMILES,Mito fusion act,Glioma ERSR ind,TCR act,MBNL1-CUG inh,A-T KAP1 phos,ClpP mod,ClpP validation
CCOc1ccc(-c2cn3c(n2)sc2cc(C(=O)NC4CCCc5ccccc54)ccc23)cc1 (stereo unspecified),x,n,x,x,x,5µM,u
O=S(=O)(c1ccccc1)N1CCC2(CC1)OCCN2S(=O)(=O)c1cccs1,n,n,n,x,n,n,n
O=C(Nc1ccc(F)cc1)N1CCN2C(=O)c3ccccc3C12c1ccccc1 (stereo unspecified),n,n,n,n,x,4µM,n
COc1cc2c(NC3CCN(C(C)C)CC3)nc(N3CCCN(C)CC3)nc2cc1OCCOCCN(C)C,x,n,x,x,x,n,x
COC(=O)NCc1ccc(Cl)c(Cl)c1,n,n,n,n,n,n,x
Cc1ccc(CNc2ncnc3sc(C(=O)N4CCCC(C(N)=O)C4)c(C)c23)o1 (stereo unspecified),x,n,x,x,x,x,x
Fc1ccccc1N1CCN(c2nnc(C(F)(F)F)c3nnn(Cc4ccccc4)c23)CC1,x,n,x,x,x,7.9µM,19µM
Cc1ccc(-c2nc3ncccc3o2)cc1NC(=O)Cc1ccc(Cl)cc1,n,n,n,n,n,n,x
COc1cc2c(cc1NC(=O)CN1CCN(S(=O)(=O)c3ccccc3F)CC1)oc1ccccc12,n,n,n,n,x,3.5µM,u
COc1cc(=O)n2c(c1C(=O)N(C)Cc1nonc1C)CCN(Cc1c(F)cccc1F)CC2,x,n,x,x,x,x,x
O=C(c1cnn(C(=O)c2ccccc2)c1)c1ccccc1O,n,n,n,n,n,n,n
CCc1ccc2oc(-c3ccc(C)c(NC(=O)COc4ccc(Cl)cc4)c3)nc2c1,x,n,x,x,x,n,x
Cc1ccccc1-c1nc(C#N)c(N2CCC(C)CC2)o1,n,u,n,n,n,n,x
Cc1cccc(-c2cc(NC(=O)c3ccccc3C)n(-c3ccccc3)n2)c1,x,n,x,x,x,n,x
CCCNCC(=O)Nc1cccc(S(=O)(=O)NC2=NCCCCC2)c1,x,n,n,x,n,n,x
COc1c(C)cccc1C(=O)Nc1ccc(-c2nc3ccccc3s2)c(Cl)c1,x,n,x,x,x,7.9µM,n
COc1ccccc1C(=O)Nc1cc(-c2cccc(Br)c2)nn1-c1ccccc1,x,n,x,x,x,4µM,19µM
CC(C)(C)CC(C)(C)N=C1Nc2ccc([N+](=O)[O-])cc2N[C@]12C[C@H]1CCCC(=O)N3CC[C@@H](C2)[C@@H]13,x,n,x,x,x,n,x
N#CCCn1c(=O)c(-c2ccccc2)nc2cnc(Oc3ccccc3)nc21,x,n,x,x,x,x,x
O=C(OCC1(COC(=O)c2cccnc2)CCCC(COC(=O)c2cccnc2)(COC(=O)c2cccnc2)C1O)c1cccnc1,x,n,x,x,x,x,x
Cc1ccc(NC(=O)c2sc3nc(-c4cccs4)ccc3c2N)cc1F,x,n,x,x,x,n,x
COc1ccc(-n2c(CCNC(=O)c3ccccc3C(F)(F)F)nnc2SC)cc1,x,n,x,x,x,x,x
COCCCNC(=O)CC(NS(=O)(=O)c1ccc(C)cc1)c1ccco1 (stereo unspecified),n,n,n,n,n,3.2µM,n
Cc1ccc(C(=O)Nc2cccc(C(F)(F)F)c2)cc1NC(=O)c1nccnc1N,n,n,n,n,n,n,u
O=C(Nc1cccc(Cl)c1)c1nc[nH]c1C(=O)NCc1ccccc1,n,n,n,x,n,n,u
SMILES,Mito fusion act,Glioma ERSR ind,TCR act,MBNL1-CUG inh,A-T KAP1 phos,ClpP mod,ClpP validation
O=C(Nc1ccc(Br)cc1)c1cc(-c2cccs2)nc2ccccc12,x,n,x,x,x,n,24µM
O=C(Cc1cccs1)Nc1nnc(Cc2ccccc2)s1,n,n,n,n,n,n,x
CC1=C(C(=O)OCc2ccc(C)cc2)C(c2ccccc2F)CC(=O)N1 (stereo unspecified),x,n,x,x,x,n,x
CCOC(=O)C1CCCCN1C(=O)c1oc2c(Cl)cc(C)cc2c1C (stereo unspecified),n,n,n,n,n,n,n
COc1cc2nc(N(C)C)c(CNCc3cccc4ccccc34)cc2c(OC)c1OC,x,n,x,x,x,x,x
C=C1C=C(C)n2ncc(C(=O)Nc3ccccc3C(=O)OC)c2N1,x,n,x,x,x,n,x
Cc1ccccc1NC(=O)c1c(NC(=O)c2ccco2)sc2c1CCC(C(C)(C)C)C2 (stereo unspecified),x,n,x,x,x,n,x
Cc1ccc2nc(-c3ccco3)c(Nc3ccccc3)n2c1,n,n,n,n,n,3.2µM!,u
CCN(CC)C(=O)c1oc2ccc(S(=O)(=O)N3CCCCCC3)cc2c1C,n,n,n,n,n,n,x
COc1cccc(NC(=O)c2cc3c(=O)n(C)c4ccccc4c3n2C)c1,x,n,x,x,x,n,22µM
CC(C)(C)n1ncc2c(=O)n(Cc3c(F)ccc(F)c3Cl)cnc21,x,n,x,x,x,x,x
COc1ccccc1NC(=O)c1sc2nc(N3CCOCC3)c3c(c2c1N)CCCC3,n,n,n,n,n,8.9µM,u
CCOc1ccc(OCCC(=O)OCC(=O)NNC(=O)c2ccccc2)cc1,n,n,n,x,n,x,x
O=C(NCC1(N2CCOCC2)CCCC1)c1cnn(-c2ncc3c(n2)-c2ccccc2CC3)c1C1CC1,x,n,x,x,x,x,x
COc1ccc(S(=O)(=O)N(C)c2ccc(C(=O)N3CCCCC3)cc2)cc1,n,n,n,n,n,n,x
CCCCCn1cc2c(c1-c1ccc(Cl)cc1)c(=O)n(C)c(=O)n2C,x,n,x,x,x,10µM,u
Cc1cc(C)cc(N(CC(=O)Nc2ccc(-c3nc4ccc(C)cc4s3)cc2)S(C)(=O)=O)c1,n,n,n,x,n,10µM,19µM
CCC1C(=O)NCCN1Cc1ccc2c(c1)CN(Cc1ccc(OC)c(OC)c1)CCO2 (stereo unspecified),x,n,x,x,x,x,x
CC(=O)NS(=O)(=O)c1cccnc1Nc1cccc(Cl)c1C,n,n,n,n[11.5 µM],n,n,x
